In test [1] the target is Retinoic acid receptor RXR-alpha (Homo sapiens) (UniProt P19793). The experiment in a line: qHTS assay for small molecule antagonists of retinoid X receptor alpha signaling (AID 588546; active = well fitted inhibition curve with a large enough effect in the signal ratio, with a control signal flat, not every such curve was filed as active; the % refers to the signal ratio; note: % is set by controls: 0 for no effect and ±100 for the full control effect). As to conditions: HEK293T RXRa-UAS-bla, beta-lactamase ratio, antagonist mode. An outline of the steps: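 Beta-lactamase reporter inhibition, read as CCF4 fluorescence ratio (ex 405, em 460/530 nm) after 2 h at RT. HEK293T UAS-bla cells, 2500/well, were stimulated with 9-cis-RA at 500 or 100 nM final alongside test compound for 18 h at 37 C.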
Chain of Retinoic acid receptor RXR-alpha (Homo sapiens) (P19793 whole entry, looked up): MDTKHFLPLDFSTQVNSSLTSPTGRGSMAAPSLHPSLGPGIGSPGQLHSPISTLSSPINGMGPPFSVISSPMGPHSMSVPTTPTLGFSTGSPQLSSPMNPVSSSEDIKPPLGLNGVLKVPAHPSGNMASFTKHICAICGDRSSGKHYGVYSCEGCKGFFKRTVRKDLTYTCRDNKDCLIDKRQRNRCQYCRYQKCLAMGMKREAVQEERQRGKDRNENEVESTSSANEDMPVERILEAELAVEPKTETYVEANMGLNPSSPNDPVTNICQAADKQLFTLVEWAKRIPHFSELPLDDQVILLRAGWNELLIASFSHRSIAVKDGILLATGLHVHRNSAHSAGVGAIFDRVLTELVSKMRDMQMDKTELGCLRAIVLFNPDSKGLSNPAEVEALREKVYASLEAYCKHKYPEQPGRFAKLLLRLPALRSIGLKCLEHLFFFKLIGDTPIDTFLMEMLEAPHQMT
(qHTS replaces the single test concentration by a dilution series.)

Test [2] concerns the target Thyroid hormone receptor beta (Homo sapiens) (UniProt P10828). As to the kind of experiment: qHTS assay for small molecule antagonists of thyroid hormone receptor beta signaling (AID 588547; active = well fitted inhibition curve with a large enough effect in the signal ratio, with a control signal flat, not every such curve was filed as active; the % refers to the signal ratio;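 note: cells stimulated with 0.4 nM T3 agonist during compound exposure; series mostly up to about 77 µM; % is set by controls: 0 for no effect and ±100 for the full control effect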). As to conditions: TR-UAS-bla HEK293, beta-lactamase ratio, antagonist mode, 18 h. In outline:
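TR-UAS-bla GripTite HEK293 cells in 2% charcoal/dextran FBS medium; compounds 0.59 nM to 92 uM with T3 at 0.4nM final, 18 h at 37 C. Beta-lactamase read by CCF4 fluorescence (460/530 nm); Hill fits gave IC50 and efficacy.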

Test [3] has as its target Voltage-gated inwardly rectifying potassium channel KCNH2 (Homo sapiens) (UniProt Q12809). The experiment in a line: qHTS Assay for Small Molecule Inhibitors of the Human hERG Channel Activity (AID 588834).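 Note: top concentration of the series differs between compounds; % is set by controls: 0 for no effect and ±100 for the full control effect; lower thallium flux fluorescence means stronger hERG block; nearly all actives have a fitted effect of over 50% in size.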 An outline of the steps:
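Blockade is seen as reduced FluxOR thallium-flux fluorescence in U2OS cells expressing hERG from a BacMam construct, in Opti-MEM with 2% FCS. Concentration-response data fitted to the Hill equation for AC50.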

Test [4] can be described thus: qHTS assay for small molecule agonists of the antioxidant response element (ARE) signaling pathway (AID 651741; active = well fitted activation curve with a large enough effect in the signal ratio; the % refers to the signal ratio; note: potency is the fitted concentration of half-maximal effect). In outline: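 CellSensor ARE-bla HepG2 cells (2,000/well) carrying ARE-driven beta-lactamase, exposed 16 h at 37 C. LiveBLAzer B/G FRET substrate added for 2 h at room temperature; fluorescence intensity read.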
Test [5] in a line: qHTS assay for small molecule activators of the p53 signaling pathway (AID 651743; active = well fitted activation curve with a large enough effect in the signal ratio, not every such curve was filed as active; the % refers to the signal ratio; note: potency is the fitted concentration of half-maximal effect). As to conditions: HCT-116 p53RE-bla, beta-lactamase FRET ratio, 16 h; activation: stronger effect = higher value. In outline: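 p53RE-bla HCT-116 cells carrying a beta-lactamase reporter under p53 response elements were exposed to compounds for 16 hours at 37 C. Reporter activity read as fluorescence after 2 hours at room temperature with LiveBLAzer B/G FRET substrate.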

Test [6] is described as follows: qHTS assay for small molecule activators of the nuclear factor-kappa B (NF-kB) signaling pathway (AID 651749; active = well fitted activation curve with a large enough effect in the signal ratio; the % refers to the signal ratio; note: series mostly up to about 77 µM; % of control where 0% means no effect). As to conditions: NF-kB-bla ME-180 cells, beta-lactamase FRET ratio, 16 h; activation: stronger effect = higher value. In outline: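 NF-kB-bla ME-180 cells carrying a beta-lactamase reporter under an NF-kB response element, 2,000 cells/well, exposed to compound for 16 hr at 37C; FRET-based beta-lactamase fluorescence read-out of pathway activation.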

The nature of test [7]: qHTS assay for small molecule disruptors of the mitochondrial membrane potential - 1 hr assay (AID 651754; calls by dose curve; note: potency is the fitted concentration of half-maximal effect; nearly all actives have a fitted effect of over 35% in size). In outline: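 HepG2, 2,000 cells/well, overnight attachment; cpd or DMSO 1 hr, 37C/5% CO2; Mito-MPS dye 30 min, 37C; fluorescence monomer (490/535) and aggregate (540/590).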
Test [8] in a line: qHTS assay for small molecule disruptors of the mitochondrial membrane potential - 5 hr assay (AID 651755; calls by dose curve; note: potency is the fitted concentration of half-maximal effect; nearly all actives have a fitted effect of over 40% in size). In outline: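 HepG2 cells (2,000/well), attached overnight, exposed to compound 5 hr at 37C, then Mito-MPS dye 30 min. Fluorescence read for monomers (490/535 nm) and aggregates (540/590 nm).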
Test [9] has as its target Tumor necrosis factor (Homo sapiens) (UniProt P01375). As to the kind of experiment: qHTS assay to identify small molecules that stimulate Tumor Necrosis Factor-alpha (TNF-alpha) secretion (AID 651757; active = well fitted curve in the direction sought with a large enough effect in the signal ratio; the % refers to the signal ratio; note: 0% is about no effect). An outline of the steps: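 Read-out is HTRF, a TR-FRET sandwich of cryptate- and XL665-labeled anti-TNF-alpha antibodies detecting cytokine secreted by THP-1 cells. Cells had been incubated with test compounds at 37 C for 17 hrs beforehand.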

Test [10] can be described thus: qHTS assay for environmental chemicals that activate the Aryl hydrocarbon Receptor (AhR) signaling pathway (AID 651777). Note: potency is the fitted concentration of half-maximal effect; nearly all actives have a fitted effect of over 15% in size. The conditions noted are these: 1A2-DRE human hepatoma cells, luciferase, 24 h; activation: stronger effect = higher value. An outline of the steps:
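Quantitative HTS in stably transfected human liver-derived cells whose luciferase gene sits downstream of the CYP1A2 promoter and dioxin response element. After 24 hr exposure at 37 C, One-Glo luminescence was measured.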

Test [11] concerns the target Peroxisome proliferator-activated receptor alpha (Homo sapiens) (UniProt Q07869). The experiment in a line: qHTS assay for small molecule agonists of the peroxisome proliferator-activated receptor alpha (PPARalpha) signaling pathway (AID 651778). Note: % of control where 0% means no effect. As to conditions: PathHunter PPARalpha complementation, chemiluminescence, 6 h; stronger effect = higher value. An outline of the steps: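 Enzyme-fragment complementation assay in which ligand-bound PPARalpha translocates and forms an active enzyme that generates chemiluminescence. Cells were plated overnight, exposed to compound for 6 hr at 37 C, and then given detection reagent for 60 min at room temperature.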

The nature of test [12]: qHTS assay for small molecule agonists of the antioxidant response element (ARE) signaling pathway measured by Nrf2-dependant transcriptional activity (AID 720636; active = well fitted curve in the direction sought with a large enough effect in the repeat runs; an effect the other way counts as inactive or inconclusive; note: % of control where 0% means no effect). An outline of the steps: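 Quantitative HTS format in HepG2 cells stably expressing an ARE-luciferase reporter; 16 hr compound treatment at 37 C, luciferase signal detected with ONE-Glo.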
The nature of test [13]: qHTS assay for small molecule antagonists of the retinoid-related orphan receptor gamma (ROR-gamma) signaling pathway - cell viability counter screen (AID 720652; active = well fitted curve in the direction sought with a large enough effect in the repeat runs; an effect the other way counts as inactive or inconclusive;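 note: series mostly up to about 92 µM; compound exposure lasted 16 hr before ATP read; % is set by controls: 0 for no effect and ±100 for the full control effect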). In outline: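 Luminescence from CellTiter-Glo after 30 min at room temperature reported cellular ATP as the cytotoxicity measure. Cells were the CHO reporter line with doxycycline-induced ROR-gamma expression, exposed to compound for 16 hr at 37 C.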

A short description of test [14]: qHTS assay for cell viability of HEK293 cells (AID 743288). Note: % is set by controls: 0 for no effect and ±100 for the full control effect; nearly all actives have a fitted effect of over 50% in size. The conditions noted are these: ATP luminescence (CellTiter-Glo), 18 h; max response: stronger effect = lower value. An outline of the steps: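 Luminescent ATP quantitation served as the viability read-out. Cells (parental HEK293, 2,000/well) received compounds after at least 5 h at 37 C and were exposed for 18 h before a 30 min room-temperature reagent step.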

Test [15] is described as follows: qHTS assay for cell viability of the p53RE-bla HCT-116 cell line (AID 743292). Note: % is set by controls: 0 for no effect and ±100 for the full control effect; nearly all actives have a fitted effect of over 55% in size. An outline of the steps: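 Viability of compound-treated p53RE-bla HCT-116 cells is taken from ATP-dependent luciferase luminescence. Treatment lasts 16 h at 37 C after a 5 h settling period; detection follows 30 min at room temperature.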
A further test addresses Furin (Homo sapiens) (UniProt P09958). The experiment in a line: Furin counterscreen qHTS for Zika virus inhibitors (AID 1347149).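 Note: purified recombinant full-length human furin enzyme at 5 nM; fluorescence gain from furin cutting a BOC-RVRR-AMC peptide substrate over 15 min; top concentration of the series differs between compounds; plate controls were no-inhibitor control for no effect and no-enzyme control for full effect; nearly all actives have a fitted effect of over 70% in size.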 An outline of the steps: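 Fluorogenic cleavage of BOC-RVRR-AMC (2 microM final, Km ~15 µM) was monitored (ex 340, em 450 nm) at 37C after 15 min RT preincubation of 5 nM furin with compounds in HEPES pH 7.0 buffer with CaCl2 and Triton X-100. Percent inhibition was fitted to a 4-parameter Hill curve.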

The nature of test [16]: Confirmatory screen GU Rhodamine qHTS for Zika virus inhibitors qHTS (AID 1347157). Note: potency is the fitted concentration of half-maximal effect; nearly all actives have a fitted effect of over 70% in size. In outline: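 Noncovalent NS2B hydrophilic domain/NS3 protease complex (25 nM final) in 10 mM Tris-HCl pH 8.0, 0.01% Tween 20, preincubated 15 min with compounds (up to 114 microM), then 1.5 microM Rhodamine110 substrate. Fluorescence change over 15 min fitted to 4-parameter Hill.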
Test [17] in a line: ZIKV-mCherry secondary qHTS for Zika virus inhibitors (AID 1347158). Note: potency is the fitted concentration of half-maximal effect. As to conditions: Vero cells, ZIKV-mCherry infection imaging, 48-72 h. An outline of the steps: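 Vero, 5,000 cells/well, o/n 37 °C; cpd pin-transferred in DMSO; ZIKV-mCherry MOI 1, 48-72 h 37 °C; 32% PFA stock fix, Hoechst; imaged 10x DAPI/mCherry; mCherry+ threshold 450 RFU; % infection.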
A short description of test [18]: Confirmatory screen NINDS Rhodamine qHTS for Zika virus inhibitors (AID 1347161). Note: potency is the fitted concentration of half-maximal effect; nearly all actives have a fitted effect of over 60% in size. In outline:
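Purified NS2B-NS3 protease with the NS2B hydrophilic domain joined by a flexible linker (25 nM) in 10 mM Tris-HCl pH 8.0, 0.01% Tween 20, preincubated 15 min at RT with compound; Rhodamine110 peptide substrate 1.5 µM; fluorescence change over 15 min; 4-parameter Hill fit.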

Test [19] has as its system Zika virus NS2B-NS3 protease (linked). As to the kind of experiment: 384 well plate NINDS AMC confirmatory qHTS for Zika virus inhibitors (AID 1347163). Note: potency is the fitted concentration of half-maximal effect; nearly all actives have a fitted effect of over 50% in size. As to conditions: Recombinant NS2B-NS3 protease, Ac-VKTGKR-AMC fluorescence. An outline of the steps:
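Linked NS2B-NS3 protease (final 5 nM, 30 nM or 60 nM) was preincubated with compounds (final up to 1 mM) for ~15 minutes. Ac-VKTGKR-AMC substrate (final 30 microM) then reacted for 25 minutes at room temperature in the dark. Fluorescence (ex 355/em 460 nm) was normalized to no-enzyme and no-inhibitor controls.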

In test [20] the test system is Zika virus NS2B-NS3 protease (linked construct). As to the kind of experiment: 384 well plate NINDS Rhodamine confirmatory qHTS for Zika virus inhibitors (AID 1347164). Note: potency is the fitted concentration of half-maximal effect; nearly all actives have a fitted effect of over 65% in size. An outline of the steps: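 Cleavage of Ac-LKRR-Rhodamine 110 (10 microM final) by linked protease (final 5, 30 or 60 nM) was followed as fluorescence at 485/538 nm after 25 min, room temperature, dark. Compounds preincubated ~15 min.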

Test [21] has as its target Nuclear receptor subfamily 1 group I member 2 (Rattus norvegicus) (UniProt Q9R1A7). As to the kind of experiment: qHTS assay for small molecule activators of the rat pregnane X receptor (rPXR) signaling pathway (AID 651751; call rule not given here; note: 0% is about no effect). As to conditions: rPXR reporter cells, luciferase (One-Glo), 24 h.

This note sets out measurements from PubChem BioAssay (NCATS).

The structures appear in SMILES notation. Several values for one entry are separate records, joined by “and”; a condition that tells them apart may be missing. Equal values may be shown once. Values without a mark were called inactive. Inconclusive results are not listed. Activity calls are given as the source filed them. Unless noted, calls come from the whole dose curve; as a rule, active = well fitted curve in the direction sought with a large enough effect; inconclusive = small, poorly fitted or top-dose-only effect, or another doubt; inactive = no such curve, though single readings can be large; an effect the other way counts as inactive or inconclusive.

Chain of Nuclear receptor subfamily 1 group I member 2 (Rattus norvegicus) (Q9R1A7 whole entry, looked up): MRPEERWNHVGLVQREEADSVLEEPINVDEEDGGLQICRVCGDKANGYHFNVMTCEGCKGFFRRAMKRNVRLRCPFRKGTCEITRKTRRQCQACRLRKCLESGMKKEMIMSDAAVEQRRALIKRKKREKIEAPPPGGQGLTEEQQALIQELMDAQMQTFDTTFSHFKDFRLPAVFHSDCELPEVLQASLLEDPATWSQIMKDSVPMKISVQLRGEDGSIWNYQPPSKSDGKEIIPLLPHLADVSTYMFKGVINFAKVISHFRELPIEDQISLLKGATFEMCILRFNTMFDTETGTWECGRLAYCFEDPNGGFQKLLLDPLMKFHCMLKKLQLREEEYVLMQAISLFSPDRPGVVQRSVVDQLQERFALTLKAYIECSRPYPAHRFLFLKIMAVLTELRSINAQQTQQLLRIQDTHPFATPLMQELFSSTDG
Chain of Peroxisome proliferator-activated receptor alpha (Homo sapiens) (Q07869 whole entry, looked up, the tested form may be a part): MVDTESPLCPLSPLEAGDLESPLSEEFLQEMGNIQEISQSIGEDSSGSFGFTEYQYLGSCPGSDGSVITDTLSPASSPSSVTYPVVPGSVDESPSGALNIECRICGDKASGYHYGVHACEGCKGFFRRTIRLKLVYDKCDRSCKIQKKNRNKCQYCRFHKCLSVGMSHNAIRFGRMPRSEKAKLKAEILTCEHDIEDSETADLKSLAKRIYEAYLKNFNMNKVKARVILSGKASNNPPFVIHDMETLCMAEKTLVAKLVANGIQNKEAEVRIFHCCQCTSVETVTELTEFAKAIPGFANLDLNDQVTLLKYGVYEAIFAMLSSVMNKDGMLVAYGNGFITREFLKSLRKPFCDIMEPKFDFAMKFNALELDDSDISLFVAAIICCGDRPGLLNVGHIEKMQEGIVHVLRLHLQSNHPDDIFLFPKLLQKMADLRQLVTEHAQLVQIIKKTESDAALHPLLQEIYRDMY
Chain of Furin (Homo sapiens) (P09958 whole entry, looked up): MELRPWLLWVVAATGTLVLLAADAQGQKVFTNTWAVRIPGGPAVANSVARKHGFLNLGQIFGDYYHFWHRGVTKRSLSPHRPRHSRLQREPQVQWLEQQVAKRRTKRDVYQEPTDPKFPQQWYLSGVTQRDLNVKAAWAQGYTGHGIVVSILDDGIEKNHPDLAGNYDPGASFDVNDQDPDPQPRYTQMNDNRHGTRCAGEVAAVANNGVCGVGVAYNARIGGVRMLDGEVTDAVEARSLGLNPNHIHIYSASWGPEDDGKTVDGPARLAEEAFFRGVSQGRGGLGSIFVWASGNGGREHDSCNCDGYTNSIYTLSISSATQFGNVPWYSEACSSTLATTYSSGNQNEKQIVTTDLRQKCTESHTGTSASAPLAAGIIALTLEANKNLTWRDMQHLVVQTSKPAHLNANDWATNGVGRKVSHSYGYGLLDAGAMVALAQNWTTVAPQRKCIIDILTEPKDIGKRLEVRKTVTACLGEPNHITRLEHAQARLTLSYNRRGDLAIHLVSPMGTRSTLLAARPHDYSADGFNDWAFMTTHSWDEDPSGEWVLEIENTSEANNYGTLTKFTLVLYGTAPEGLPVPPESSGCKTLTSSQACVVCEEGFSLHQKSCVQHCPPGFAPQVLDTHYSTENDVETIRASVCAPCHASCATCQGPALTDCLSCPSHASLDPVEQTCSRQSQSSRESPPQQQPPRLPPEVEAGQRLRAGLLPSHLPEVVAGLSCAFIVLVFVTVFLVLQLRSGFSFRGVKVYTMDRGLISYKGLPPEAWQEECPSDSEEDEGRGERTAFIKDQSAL
Chain of Thyroid hormone receptor beta (Homo sapiens) (P10828 whole entry, looked up): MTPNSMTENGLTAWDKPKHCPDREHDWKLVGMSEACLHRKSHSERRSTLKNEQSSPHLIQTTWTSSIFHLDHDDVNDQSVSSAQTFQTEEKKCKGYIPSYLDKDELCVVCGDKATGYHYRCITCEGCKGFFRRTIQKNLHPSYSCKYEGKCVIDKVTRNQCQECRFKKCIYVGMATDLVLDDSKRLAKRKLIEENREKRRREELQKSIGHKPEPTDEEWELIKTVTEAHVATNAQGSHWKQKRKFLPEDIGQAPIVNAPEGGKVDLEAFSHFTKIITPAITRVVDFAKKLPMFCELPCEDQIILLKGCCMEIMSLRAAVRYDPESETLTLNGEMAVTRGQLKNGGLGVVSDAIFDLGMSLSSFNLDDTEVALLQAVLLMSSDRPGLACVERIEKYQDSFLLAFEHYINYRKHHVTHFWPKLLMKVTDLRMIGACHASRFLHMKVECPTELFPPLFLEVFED
Chain of Tumor necrosis factor (Homo sapiens) (P01375 whole entry, looked up): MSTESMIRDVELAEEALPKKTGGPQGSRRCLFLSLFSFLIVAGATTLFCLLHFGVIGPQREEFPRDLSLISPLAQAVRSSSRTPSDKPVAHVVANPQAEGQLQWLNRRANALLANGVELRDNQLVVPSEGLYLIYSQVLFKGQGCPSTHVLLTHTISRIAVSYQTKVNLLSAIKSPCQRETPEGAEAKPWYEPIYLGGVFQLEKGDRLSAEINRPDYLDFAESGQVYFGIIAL
Chain of Voltage-gated inwardly rectifying potassium channel KCNH2 (Homo sapiens) (Q12809 whole entry, looked up): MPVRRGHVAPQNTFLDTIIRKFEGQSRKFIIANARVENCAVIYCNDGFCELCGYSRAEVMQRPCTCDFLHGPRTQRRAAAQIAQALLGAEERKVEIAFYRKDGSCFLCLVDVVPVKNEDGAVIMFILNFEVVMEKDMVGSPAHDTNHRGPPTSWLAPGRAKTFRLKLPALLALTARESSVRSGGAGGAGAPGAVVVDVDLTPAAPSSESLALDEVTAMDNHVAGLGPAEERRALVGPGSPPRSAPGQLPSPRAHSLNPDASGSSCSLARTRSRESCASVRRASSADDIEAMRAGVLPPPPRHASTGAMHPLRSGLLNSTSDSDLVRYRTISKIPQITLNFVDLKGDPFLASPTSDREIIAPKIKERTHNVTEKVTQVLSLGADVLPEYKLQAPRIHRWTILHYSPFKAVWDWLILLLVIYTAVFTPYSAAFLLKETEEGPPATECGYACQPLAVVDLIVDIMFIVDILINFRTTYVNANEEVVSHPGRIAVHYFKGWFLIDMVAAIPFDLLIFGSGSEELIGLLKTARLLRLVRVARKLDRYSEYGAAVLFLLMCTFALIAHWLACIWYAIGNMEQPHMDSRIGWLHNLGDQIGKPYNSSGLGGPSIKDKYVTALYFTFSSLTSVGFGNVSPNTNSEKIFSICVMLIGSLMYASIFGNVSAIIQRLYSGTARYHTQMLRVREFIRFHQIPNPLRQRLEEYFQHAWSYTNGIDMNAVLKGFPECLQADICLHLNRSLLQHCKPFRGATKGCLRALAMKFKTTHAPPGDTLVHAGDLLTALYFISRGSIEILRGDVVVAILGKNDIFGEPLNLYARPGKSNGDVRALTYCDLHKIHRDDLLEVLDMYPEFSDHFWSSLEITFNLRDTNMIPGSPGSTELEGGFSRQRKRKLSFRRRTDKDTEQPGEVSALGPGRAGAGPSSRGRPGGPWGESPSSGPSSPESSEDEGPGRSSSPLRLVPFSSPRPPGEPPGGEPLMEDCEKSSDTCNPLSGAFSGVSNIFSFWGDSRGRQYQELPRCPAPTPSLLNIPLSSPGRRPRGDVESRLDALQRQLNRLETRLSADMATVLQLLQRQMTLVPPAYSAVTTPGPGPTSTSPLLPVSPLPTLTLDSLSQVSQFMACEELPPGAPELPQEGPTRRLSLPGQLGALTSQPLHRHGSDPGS

`Oc1c(Cl)c(Cl)c(Cl)c(Cl)c1Cl`: the max response in test [1] was 12.8% and -17.7%; in test [11], 18.2% and 10.1%; in [14], -15.6% and -10.7%; in test [21], -11.9% and -10.8%. Moreover, the activity change % (negative = inhibition) in [2] was -4.36%. Moreover, the Potency entry (in [3]; in test [12]; in the test with Furin (Homo sapiens)) was “inactive” in each case. In addition, the Potency in [4] is 26.6 µM (active) and 24.3 µM (active); in test [5], 22.4 µM (active) and 39.8 µM (active); in test [7] it was 42.2 µM (active); in test [8], 42.2 µM (active); in test [10], 44.7 µM (active) and 39.8 µM (active); in test [16], 7.08 µM (active). In addition, the Potency in test [17] is 11.2 µM (active); in [18], 4.47 µM (active); in test [19], 355 µM (active); in test [20], 70.8 µM (active). Besides, the activation in test [6] is -1.59%. Moreover, the outcome in test [9], in test [13] and in [15] was inactive.
